Measured values as given in the supplement of paper PMC3334620.
In all, about 33,000 sequences were measured (“E-score (-0.5 to 0.5)”: median about -0.016, highest 2% from about 0.32 on). Shown is part of a subset that was picked to be rich in the highest values.

target: T1, Stp1 (UniProt B3LFK1); experiment: PBM E-score (8-mer binding enrichment) (E-score (-0.5 to 0.5)); higher = stronger / more preferred TF binding; settings: protein concentration: 200 nM; construct: GST-full length
T1 sequence: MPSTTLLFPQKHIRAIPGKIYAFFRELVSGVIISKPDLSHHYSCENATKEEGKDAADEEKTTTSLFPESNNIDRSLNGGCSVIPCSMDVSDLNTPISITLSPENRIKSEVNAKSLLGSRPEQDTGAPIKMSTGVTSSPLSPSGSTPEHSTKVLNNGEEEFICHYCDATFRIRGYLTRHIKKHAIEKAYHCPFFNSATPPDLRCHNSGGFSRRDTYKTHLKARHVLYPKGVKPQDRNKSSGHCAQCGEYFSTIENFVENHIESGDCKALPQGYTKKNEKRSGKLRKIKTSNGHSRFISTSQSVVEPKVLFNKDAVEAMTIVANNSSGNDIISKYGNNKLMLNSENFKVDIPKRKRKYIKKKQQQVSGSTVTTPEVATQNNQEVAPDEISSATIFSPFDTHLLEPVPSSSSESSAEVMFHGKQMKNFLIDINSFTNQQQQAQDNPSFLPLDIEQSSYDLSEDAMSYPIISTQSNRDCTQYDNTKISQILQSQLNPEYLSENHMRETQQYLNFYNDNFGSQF
Method: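 Universal 'all 10-mer' protein binding microarrays (Agilent AMADID 015681) probed with GST-tagged S. cerevisiae TFs (full-length or DBD) made by in vitro transcription/translation (PURExpress), about 100-200 nM. Bound TF was detected with fluorescent anti-GST. Each ungapped 8-mer (which stands for itself and its reverse complement) is scored by the PBM enrichment score (E-score), a modified Wilcoxon-Mann-Whitney statistic from -0.5 to +0.5, computed with the Universal PBM Analysis Suite. Scale: above 0.35 generally sequence-specific binding.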

Point of comparison: GCGGCGCC, “PBM E-score” value 0.484. Against it:
- GTTCTGTA — lower, 0.0215
- TCCCGCGA — lower, -0.312
- TATTGAGA — lower, 0.0944
- CCTGCTCC — lower, 0.0227
- CATTAAAA — lower, 0.245
- CAAGACCC — lower, -0.272
- AAAGGACC — lower, 0.0732
- ATGAGTAC — lower, 0.0493
- CATGTGGG — lower, -0.144
- AGTGTGGC — lower, 0.068
- CATGTGGC — lower, 0.32
- CGTGTGGC — lower, 0.353
- AATGTGGC — lower, 0.158
- CGTGTGGA — lower, 0.016
- AGCTCATC — lower, -0.307
- TAGCACCA — lower, -0.0587
- GCAACTAA — lower, 0.263
- ATGTTTCG — lower, 0.147
- AAAAACGA — lower, 0.128
- CCGGCGGC — lower, 0.152
- GCGGCGCA — lower, 0.463
- CCGGCGCG — lower, 0.298
- GGGGCGCA — lower, 0.126
- CCGGCGCC — lower, 0.367
- CCGGCGCA — lower, 0.121
- TCGGCGCA — lower, 0.243
- GCGGCCCC — lower, 0.176
- CTTCAGAC — lower, -0.00198
- AGTCGCGC — lower, 0.0334
- GCCCTAGA — lower, -0.0515
- CTGCTTCA — lower, -0.155
- ACTATCTG — lower, -0.183
- AGCCGCTG — lower, 0.0781
- CGCCGCTC — lower, 0.434
- CACCGCTC — lower, -0.0467
- AGCCGCTC — lower, 0.337
- CGCCGCTA — lower, 0.299
- AGCCGCTA — lower, 0.119
- ATGACCAA — lower, -0.0118
- CGATTAGA — lower, 0.083
- CGACAGGC — lower, -0.0711
- CAAGATCA — lower, 0.101
- GCTGCCCC — lower, -0.0352
- CAGTCAAC — lower, -0.139
- CATACTTC — lower, -0.12
- CCACCCAC — lower, 0.0467
- TGGCACCA — lower, 0.176
- CTGCACCA — lower, -0.199
- AGGCACGA — lower, 0.267
- AGGCACCT — lower, 0.135
- GGGCACCA — lower, 0.056
- AGGCACGG — lower, 0.397
- AGGCACCA — lower, 0.366
- AGGCACAT — lower, 0.276
- CGGCACCA — lower, 0.462
- CCTCTCTA — lower, -0.212
- AACCAGTT — lower, 0.143
- GAGAAGCC — lower, -0.0953
- GGTGGCAC — lower, 0.147
- TGGTGAAA — lower, 0.0915
- CATTTTGG — lower, 0.114
- ATAGTGAG — lower, -0.0378
- TGATTCCA — lower, -0.0134
- GAAGGTAC — lower, -0.11
- CATCGCCG — lower, 0.375
- AGTCGCCC — lower, -0.174
- AATCGCCT — lower, 0.302
- AGTCGCCA — lower, -0.199
- AATCGCCG — lower, 0.431
- CATCGCCC — lower, -0.0878
- ATTCGCCG — lower, 0.328
- ATTCGCCC — lower, -0.0713
- AATCGCCC — lower, 0.0762
- AGTCGCCG — lower, 0.369
- CATCGCCA — lower, 0.0899
- ATTCGCCA — lower, 0.0506
- AAGCATCT — lower, -0.17
- AGGATATG — lower, 0.0335
- ACCATCCG — lower, -0.144
- ACTGGACG — lower, -0.112
- GTAGCTGA — lower, -0.154
- GTCTCTAA — lower, -0.0881
- AAACGGTT — lower, -0.155
- AGATAACT — lower, -0.103
- CGCGCCAC — lower, 0.286
- GGCGCCAA — lower, 0.379
- AGCGCCAC — lower, 0.13
- GGCGCCAC — lower, 0.384
- CGCGCCAA — lower, 0.132
- AGCGCCAA — lower, -0.059
- AAAGCCGA — lower, -0.0141
- AAAGCCTC — lower, 0.204
- AAAGCCGC — lower, 0.369
- GAAGCCGA — lower, -0.0348
- ACAGCCGT — lower, 0.354
- AAAGCCAC — lower, 0.123
- ACAGCCGC — lower, 0.25
- GAAGCCGC — lower, 0.393
- AAAGCCGG — lower, 0.135
- CAAGCCGC — lower, 0.299
- ACAGCCGA — lower, -0.0659
- AAAGCCGT — lower, 0.386
- GGAGTACA — lower, -0.00077
- CGTCTTAG — lower, 0.0086
- CTTCATCA — lower, -0.0498
- AACTCTAA — lower, -0.00844
- AACAAATT — lower, 0.232
- CATTATGG — lower, -0.177
- GCGGTCCC — lower, -0.16
